Data published in the emibetuzumab library of Makowski et al. (2022).
The list shows a part of the results. The true hit rate is not given.

B1: VH:VL chains; a variant is named by its letters at X, in order (parent)
chain 1: QVQLVQSGAEVKKPGASVKVSCKASGYTFTDYXMHWVRQAPGQGLEWMGXVNPNXXXTTYNQKFEGRVTMTTDTSTSTAYMELRSLRSDDTAVYYCARXNXLDXWGQGTTVTVSS
chain 2: DIQMTQSPSSLSASVGDRVTITCSVSSSVSSIYLHWYQQKPGKAPKLLIYSTSNLASGVPSRFSGSGSGTDFTLTISSLQPEDFATYYCQVYSGYPLTFGGGTKVEIK

Variants of: B1
Assay: yeast display scFab, FACS + sequencing
Settings: with MET
Summary of the method: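 For FACS, yeast displaying a heavy-chain CDR mutant scFab library were labelled with 1 nM HGFR-Fc and anti-Myc (PBSB, 1% milk, 3 h, room temperature), and the top 50% antigen-positive cells were gated. Input and round-3 sorted populations were deep sequenced in two replicates. The binding call was positive for sequences occurring in both antigen-positive samples and negative for sequences occurring only in input.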

Row | Variant | antigen binding call
1 | DATEDDSA | no binding
2 | YTRGADWY | no binding
3 | YRRRGDWY | binds
4 | FRRRGDWY | no binding
5 | YTKRGDWD | no binding
6 | YRRRGDWD | binds
7 | YRGKGSWS | binds
8 | YRGKGAWS | binds
9 | DEEASSWA | no binding
10 | DTGTGDVA | no binding
11 | VRAGGSVA | binds
12 | VRAGDSVA | binds
13 | VRARGVVA | no binding
14 | VRAGDAGA | binds
15 | VKRGDDVA | no binding
16 | VRRGDFWA | no binding
17 | VTAGDDVA | no binding
18 | VRRGDSVA | binds
19 | VEAGDAVA | no binding
20 | VRAGDDGA | no binding
21 | VRATGSVY | no binding
22 | VEAGDDGA | no binding
23 | VGGRADGF | no binding

Row | Variant | antigen binding call
24 | SKTKSDGA | no binding
25 | DAGGAAGD | no binding
26 | ATTKSAVA | no binding
27 | VKAGDDVA | no binding
28 | VRRASSVA | binds
29 | FRAEGSVA | binds
30 | VRAEGSVA | binds
31 | YKAGDSVA | binds
32 | VTRGADAV | no binding
33 | SGAGDYSD | no binding
34 | VRAGDSSA | binds
35 | VRGTGFGA | no binding
36 | VEAGDSSA | no binding
37 | VRAGGFGA | binds
38 | VTGGDSSA | no binding
39 | VAEKGFGA | no binding
40 | VKTGGDVF | no binding
41 | VAGAGAGA | no binding
42 | YRGAGAGA | binds
43 | YRGAGAAA | binds
44 | YRGASAAA | binds
45 | YRGAGYAA | no binding
46 | AGGGNDVV | no binding

Row | Variant | antigen binding call
47 | FKRRSFGS | no binding
48 | FEERNSLD | no binding
49 | FKARDSGD | no binding
50 | FKRRSSGD | binds
51 | FKKGSSGV | binds
52 | FKKGSSLD | binds
53 | FKRGSSLD | binds
54 | FKEGNSLD | no binding
55 | SEGADAGD | no binding
56 | SEGGDAWV | no binding
57 | FKKGSSWD | binds
58 | FKKEGYGD | no binding
59 | FKKGSSGD | binds
60 | FKKGSVGD | no binding
61 | VGGGNDLA chain 1 R87K | no binding
62 | FRAGGAWS | binds
63 | FRAGSAWS | binds
64 | DAAKNDAV | no binding
65 | DGGKNDGV | no binding
66 | VEGGADVF | no binding
67 | DTGGGDLA | no binding
68 | YKRGSSVS | binds
69 | YARAGSVS | no binding

Row | Variant | antigen binding call
70 | VRRGSSVS | binds
71 | YRRGGSVS | binds
72 | VEEEGSVS | no binding
73 | YRRGSSVS | binds
74 | DTGTGDGV | no binding
75 | YRRGGAVS | binds
76 | DTKAAAVV | no binding
77 | DRAGDDWV | no binding
78 | DRRGDSLV | no binding
79 | VRAGDYLV | no binding
80 | ARAGDYLV | no binding
81 | SRAGDYLV | no binding
82 | DRAGDSLV | binds
83 | DRAGDYLV | binds
84 | DRAGDYLY | no binding
85 | FRAGDYLV | binds
86 | SAREGDWV | no binding
87 | SAARDAVA | no binding
88 | FAGGGDVY | no binding
89 | VRTEDDVF | no binding
90 | FRGRGFSV | no binding
91 | FKGTDSSD | no binding
92 | FKGKSSSD | no binding

Row | Variant | antigen binding call
93 | FRGRGAWD | binds
94 | FRGRGASV | binds
95 | FRGRGSSD | binds
96 | FRGGASSD | binds
97 | DAKEGDVV | no binding
98 | VEGGGAGV | no binding
99 | DAGGADGV | no binding
100 | FRGRGASD | binds
101 | FAGRGYSD | no binding
102 | FRKGDASD | no binding
103 | DGGKNAVA | no binding
104 | VAGTGASD | no binding
105 | FRGRSSLA | binds
106 | FRTRSSLA | binds
107 | VEGEDAGA | no binding
108 | YRRGGSGA | binds
109 | FRRGSSGA | binds
110 | YRRGSSGA | binds
111 | YTRGGSGA | no binding
112 | DAKEGSSA | no binding
113 | DGGKNDVV | no binding
114 | VEGTSAGD | no binding
115 | VRTRGDGA | no binding

Row | Variant | antigen binding call
116 | FRGRDYAA | no binding
117 | YRTRSAAA | binds
118 | FRTRDAAA | binds
119 | FTTRGAVA | no binding
120 | YRTRGAGA | binds
121 | YTTRGAGA | no binding
122 | FRTRGVGA | no binding
123 | FRTRGAAA | binds
124 | SEARSDAS | no binding
125 | DKEGGDVD | no binding
126 | DATGGDGS | no binding
127 | SKGRSDAV | no binding
128 | SETGNVWF | no binding
129 | YRTRGAWA | binds
130 | YRTRGALA | binds
131 | YRTRGAAA | binds
132 | YATRGAAA | no binding
133 | VRTRGYLA | no binding
134 | VTGTGAVY | no binding
